Drawing on PubChem BioAssay (Tox21), this text covers Potency and outcome for 15 compounds.

Test [1] in a line: qHTS assay to identify small molecule antagonists of the thyroid receptor (TR) signaling pathway (AID 743065). Further: series mostly up to about 70 µM; nearly all actives have a fitted effect of over 55% in size. An outline of the steps:
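GH3.TRE-Luc rat pituitary cells carrying two TR response elements driving luciferase were plated for 4 h, given compound plus 1 nM T3 (final), and incubated 23.5 h at 37 C. ONE-Glo luminescence measured reporter inhibition; CellTiter-Fluor fluorescence tracked cytotoxicity.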
On the technique in general: qHTS replaces the single test concentration by a dilution series.

The test system of test [2] is thyroid hormone receptor (rat, GH3 cells). As to the kind of experiment: qHTS assay to identify small molecule agonists of the thyroid receptor (TR) signaling pathway (AID 743066; calls by dose curve).
Test [3] is described as follows: qHTS assay to identify small molecule antagonists of the estrogen receptor alpha (ER-alpha) signaling pathway - cell viability counter screen (AID 743074; calls by dose curve; further: nearly all actives have a fitted effect of over 45% in size).
Test [4] can be described thus: qHTS assay to identify small molecule antagonists of the estrogen receptor alpha (ER-alpha) signaling pathway using the BG1 cell line - cell viability counter screen (AID 743081).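 Further: compound given together with 17beta-estradiol as the ER stimulus; series mostly up to about 70 µM; nearly all actives have a fitted effect of over 45% in size.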
The target of a further test is Aromatase (Homo sapiens) (UniProt P11511). As to the kind of experiment: qHTS assay to identify aromatase inhibitors (AID 743083). Further: series mostly up to about 70 µM; nearly all actives have a fitted effect of over 55% in size.
Chain of Aromatase (Homo sapiens) (P11511 whole entry, looked up): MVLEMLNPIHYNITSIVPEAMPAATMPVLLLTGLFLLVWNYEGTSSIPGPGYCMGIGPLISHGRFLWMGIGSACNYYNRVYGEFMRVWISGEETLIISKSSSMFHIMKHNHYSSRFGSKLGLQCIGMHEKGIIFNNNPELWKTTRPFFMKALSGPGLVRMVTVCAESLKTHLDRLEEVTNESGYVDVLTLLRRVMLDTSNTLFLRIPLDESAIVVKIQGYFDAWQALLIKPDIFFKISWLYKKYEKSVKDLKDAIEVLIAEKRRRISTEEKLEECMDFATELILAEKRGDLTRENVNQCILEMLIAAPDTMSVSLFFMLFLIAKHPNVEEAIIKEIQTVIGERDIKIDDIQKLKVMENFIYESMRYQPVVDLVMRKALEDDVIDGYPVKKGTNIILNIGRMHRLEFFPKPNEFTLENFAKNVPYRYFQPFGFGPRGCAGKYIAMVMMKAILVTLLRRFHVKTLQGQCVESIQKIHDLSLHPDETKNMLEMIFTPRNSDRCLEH
Test [5] in a line: qHTS assay to identify aromatase inhibitors - cell viability counter screen (AID 743084).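 Further: cells stimulated with testosterone during compound exposure; nearly all actives have a fitted effect of over 55% in size.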
A short description of test [6]: qHTS assay to identify small molecule that activate the aryl hydrocarbon receptor (AhR) signaling pathway - cell viability counter screen (AID 743086).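 Further: HepG2 liver cells carrying the AhR DRE luciferase reporter; series mostly up to about 70 µM; nearly all actives have a fitted effect of over 45% in size.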 An outline of the steps: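 HepG2-AhR-luc (HG2L7.5c1) cells, 4000/well, were preincubated 5 h at 37C, exposed to compound in qHTS format for 24 hr at 37C, then given CellTiter-Fluor for 30 min; viability was read as fluorescence in the reporter wells.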

For test [7], the target named is Peroxisome proliferator-activated receptor gamma (Homo sapiens) (UniProt P37231). As to the kind of experiment: qHTS assay to identify small molecule agonists of the peroxisome proliferator-activated receptor gamma (PPARg) signaling pathway (AID 743094; active means well fitted activation curve with a large enough effect in the signal ratio in the repeat runs, not every such curve was filed as active; the % refers to the signal ratio). In short, it runs like this:
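Compounds dissolved in DMSO were added to PPARg UAS-bla HEK293H cells for 17 h at 37C, and reporter expression was quantified by fluorescence intensity after 1 h with LiveBLAzer B/G FRET substrate.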

The target is the same in test [8]. As to the kind of experiment: qHTS assay to identify small molecule antagonists of the peroxisome proliferator-activated receptor gamma (PPARg) signaling pathway (AID 743191; calls by dose curve; further: series mostly up to about 63 µM; nearly all actives have a fitted effect of over 30% in size). An outline of the steps: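 GeneBLAzer PPARg UAS-bla HEK293H cells carrying a UAS-driven beta-lactamase reporter were plated at 3000 cells/well, preincubated 5 h at 37C, then given compound for 17 h at 37C; LiveBLAzer B/G FRET substrate was read after 1 h at room temperature.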

Test [9] can be described thus: qHTS assay for small molecule agonists of the antioxidant response element (ARE) signaling pathway (AID 743202; active means well fitted activation curve with a large enough effect in the signal ratio in the repeat runs, not every such curve was filed as active; the % refers to the signal ratio; further: potency means the concentration at half of the fitted maximal effect). An outline of the steps: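 Read-out: LiveBLAzer B/G FRET substrate fluorescence after 2 h at room temperature, following 16 h compound treatment at 37 C of HepG2 cells carrying an ARE-driven beta-lactamase reporter.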
Test [10] is described as follows: qHTS assay for small molecule agonists of the antioxidant response element (ARE) signaling pathway - cell viability counter screen (AID 743203; calls by dose curve; further: nearly all actives have a fitted effect of over 55% in size). In short, it runs like this:
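Following 16 hrs of compound treatment at 37C, HepG2 cells with an ARE-controlled beta-lactamase gene were lysed with CellTiter-Glo. Luminescence was read after 30 min at room temperature.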

Test [11] is described as follows: qHTS assay for small molecule activators of the heat shock response signaling pathway - cell viability counter screen (AID 743209). Further: nearly all actives have a fitted effect of over 50% in size. In short, it runs like this:
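Readout: CellTiter-Glo luminescence, 30 min at room temperature. System: HSE-bla HeLa cells, 1500/well, plated overnight. Treatment: compounds in DMSO, 5 h at 37 C.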

Test [12] in a line: qHTS assay for small molecule activators of the heat shock response signaling pathway (AID 743210; active means well fitted activation curve with a large enough effect in the signal ratio in the repeat runs, with a control signal flat, not every such curve was filed as active; the % refers to the signal ratio; further: series mostly up to about 63 µM). An outline of the steps: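 HSE-bla HeLa cells (beta-lactamase reporter under heat shock response elements) were exposed to compounds for 5 h at 37 C, then loaded with LiveBLAzer B/G FRET substrate for 2.5 h at room temperature before fluorescence reading.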
The target in test [13] is Estrogen receptor (Homo sapiens) (UniProt P03372). As to the kind of experiment: qHTS assay to identify small molecule antagonists of the estrogen receptor alpha (ER-alpha) signaling pathway (AID 743069; active means well fitted curve in the direction sought with a large enough effect in the signal ratio in the repeat runs, not every such curve was filed as active; the % refers to the signal ratio). An outline of the steps: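 HEK293 cells stably carrying an ER-alpha-UAS-bla beta-lactamase reporter were pre-cultured overnight in 2% charcoal-stripped FBS medium. Test compounds in DMSO were added together with 17beta-estradiol for 18 hr at 37C. Read-out was fluorescence after 2 hr with LiveBLAzer B/G FRET substrate at room temperature.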
Chain of Estrogen receptor (Homo sapiens) (P03372 whole entry, looked up): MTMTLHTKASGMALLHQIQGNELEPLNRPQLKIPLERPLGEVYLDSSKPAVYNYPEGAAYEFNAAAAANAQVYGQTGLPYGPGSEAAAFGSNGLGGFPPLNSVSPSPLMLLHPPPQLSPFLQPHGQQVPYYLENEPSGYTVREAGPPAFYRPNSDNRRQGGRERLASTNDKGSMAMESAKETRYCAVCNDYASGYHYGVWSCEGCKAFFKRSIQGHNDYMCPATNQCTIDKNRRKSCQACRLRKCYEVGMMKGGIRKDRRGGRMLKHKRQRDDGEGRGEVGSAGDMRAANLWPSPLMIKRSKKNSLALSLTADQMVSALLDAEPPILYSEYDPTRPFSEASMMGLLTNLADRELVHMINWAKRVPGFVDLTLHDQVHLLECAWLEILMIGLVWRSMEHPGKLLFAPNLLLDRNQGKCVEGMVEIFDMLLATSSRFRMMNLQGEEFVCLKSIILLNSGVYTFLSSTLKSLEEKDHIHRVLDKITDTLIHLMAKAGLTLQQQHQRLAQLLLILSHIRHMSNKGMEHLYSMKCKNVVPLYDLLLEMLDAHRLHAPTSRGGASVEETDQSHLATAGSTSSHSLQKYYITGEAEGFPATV

For test [14] the target is unchanged. As to the kind of experiment: qHTS assay to identify small molecule agonists of the estrogen receptor alpha (ER-alpha) signaling pathway (AID 743075; calls by dose curve).
Test [15] has the same target. As to the kind of experiment: qHTS assay to identify small molecule agonists of the estrogen receptor alpha (ER-alpha) signaling pathway using the BG1 cell line (AID 743079). Further: nearly all actives have a fitted effect of over 20% in size.
A short description of test [16]: qHTS assay to identify small molecule antagonists of the estrogen receptor alpha (ER-alpha) signaling pathway using the BG1 cell line (AID 743080; calls by dose curve;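 further: BG1 cells stimulated with 17beta-estradiol alongside compound; series mostly up to about 70 µM; nearly all actives have a fitted effect of over 25% in size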). An outline of the steps:
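BG1-Luc-4E2 cells (endogenous full-length ER-alpha, stable 4×ERE-luciferase) were starved 5 days in phenol-red-free medium with 10% charcoal-stripped FBS, plated 24 h, then given compound plus 17beta-estradiol for 21.5 h at 37 C; ONE-Glo luminescence read after 30 min.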

The target of test [17] is Aryl hydrocarbon receptor (Homo sapiens) (UniProt P35869). As to the kind of experiment: qHTS assay to identify small molecule that activate the aryl hydrocarbon receptor (AhR) signaling pathway (AID 743085).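 Further: HG2L7.5c1 human HepG2 liver cells with stably integrated DRE-driven firefly reporter; series mostly up to about 70 µM; nearly all actives have a fitted effect of over 15% in size.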 In short, it runs like this: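 Luminescence (ONE-Glo) from a dioxin-responsive-element luciferase reporter in HG2L7.5c1 HepG2 cells after 24 hr compound exposure at 37C; viability measured by CellTiter-Fluor fluorescence beforehand.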
Chain of Aryl hydrocarbon receptor (Homo sapiens) (P35869 whole entry, looked up): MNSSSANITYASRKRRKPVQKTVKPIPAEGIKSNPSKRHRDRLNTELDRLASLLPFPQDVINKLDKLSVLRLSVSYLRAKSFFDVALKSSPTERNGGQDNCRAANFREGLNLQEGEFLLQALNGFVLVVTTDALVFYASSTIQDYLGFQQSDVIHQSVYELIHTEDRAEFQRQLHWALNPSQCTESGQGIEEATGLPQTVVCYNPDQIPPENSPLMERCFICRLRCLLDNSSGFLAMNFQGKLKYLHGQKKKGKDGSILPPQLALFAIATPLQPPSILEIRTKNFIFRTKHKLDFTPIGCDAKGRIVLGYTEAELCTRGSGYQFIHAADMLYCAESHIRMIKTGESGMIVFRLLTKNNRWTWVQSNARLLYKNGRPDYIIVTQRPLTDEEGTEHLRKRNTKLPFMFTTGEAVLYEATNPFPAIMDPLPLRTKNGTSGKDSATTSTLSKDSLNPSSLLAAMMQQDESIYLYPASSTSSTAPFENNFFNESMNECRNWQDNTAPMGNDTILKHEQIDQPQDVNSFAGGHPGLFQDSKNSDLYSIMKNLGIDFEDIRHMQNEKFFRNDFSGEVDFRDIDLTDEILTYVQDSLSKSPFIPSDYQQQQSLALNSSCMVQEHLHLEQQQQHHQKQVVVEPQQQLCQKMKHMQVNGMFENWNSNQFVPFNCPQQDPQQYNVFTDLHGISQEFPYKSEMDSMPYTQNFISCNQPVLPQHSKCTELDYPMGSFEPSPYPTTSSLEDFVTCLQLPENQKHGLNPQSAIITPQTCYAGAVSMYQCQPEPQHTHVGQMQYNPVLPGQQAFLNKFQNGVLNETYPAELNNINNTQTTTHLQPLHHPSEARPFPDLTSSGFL

Test [18] in a line: qHTS assay to identify small molecule antagonists of the peroxisome proliferator-activated receptor gamma (PPARg) signaling pathway - cell viability counter screen (AID 743194). Further: nearly all actives have a fitted effect of over 55% in size. In short, it runs like this: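 PPARg-UAS-bla HEK293H cells were plated, rested 5 h at 37 C, then treated with compounds plus rosiglitazone (50 nM final) for 17 h at 37 C; viability was then read by CellTiter-Glo luminescence after 30 min at room temperature.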

The structures appear in SMILES notation. Inconclusive results are not listed. Values without a mark were called inactive. Active and inactive are the calls of the source. Unless noted, the call rests on the fitted dose curve; in most records, active means well fitted curve in the direction sought with a large enough effect in the repeat runs; inconclusive means weak or mixed curves; inactive means no such curve, though single readings can be large; an effect the other way counts as inactive or inconclusive.

Chain of Peroxisome proliferator-activated receptor gamma (Homo sapiens) (P37231 whole entry, looked up): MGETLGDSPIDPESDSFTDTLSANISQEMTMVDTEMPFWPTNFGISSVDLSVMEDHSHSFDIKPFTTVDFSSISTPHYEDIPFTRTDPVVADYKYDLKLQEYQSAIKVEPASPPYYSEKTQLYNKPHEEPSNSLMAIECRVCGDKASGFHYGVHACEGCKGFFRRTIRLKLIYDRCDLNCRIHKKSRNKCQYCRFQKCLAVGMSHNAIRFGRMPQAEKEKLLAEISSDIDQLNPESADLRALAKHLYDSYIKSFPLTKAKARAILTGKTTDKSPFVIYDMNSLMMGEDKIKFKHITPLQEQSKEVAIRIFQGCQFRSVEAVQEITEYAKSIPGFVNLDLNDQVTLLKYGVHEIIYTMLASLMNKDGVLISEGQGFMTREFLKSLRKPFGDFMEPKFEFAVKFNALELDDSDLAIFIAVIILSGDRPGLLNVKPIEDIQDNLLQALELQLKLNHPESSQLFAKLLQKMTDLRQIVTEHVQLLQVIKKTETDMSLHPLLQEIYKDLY

For the compound `O=Cc1ccc(Cl)c(Cl)c1`, the Potency result (in test [1]; in the test with Aromatase (Homo sapiens); in test [5]; in test [6]; in [8]; in test [9]) was “inactive” each time. Moreover, the compound was called inactive in test [2], in test [3], in test [4], in [7], in test [10] and in [11]. Moreover, in [12], the result was inactive.

Regarding `CC(=O)/C=C/C1C(C)=CCC(C)C1(C)C` (configuration not stated), the Potency result (in test [1]; in [15]; in test [16]; with Aromatase (Homo sapiens); in [5]; in test [17]) was “inactive” throughout. In addition, the Potency result in test [8] was “inactive”. Moreover, the result in test [2], in test [13], in test [3], in test [14], in test [4] and in test [7] was inactive. Further, the compound was classed as inactive in test [18], in test [10] and in [11].

As to `CCCOC(=O)C(C)O` (configuration not stated), the Potency result in [1], in test [15], in test [16], in test [17], in test [6] and in test [8] was “inactive” throughout. Further, the Potency entry in [9] was “inactive”. Besides, the call in test [2], in test [13], in [3], in test [14], in [4] and in test [7] was inactive. Besides, the compound was called inactive in test [18], in test [10] and in test [11].

Take `CCCCCCCC/C=C\CCCCCCCC(=O)OCCCC`: the Potency entry (in test [1]; in test [15]; in test [16]; in the test with Aromatase (Homo sapiens); in test [5]; in [17]) was “inactive” each time. Also, the Potency entry in [6] and in test [9] was “inactive” throughout. Also, the compound was classed as inactive in test [2], in [13], in test [3], in [14], in [4] and in test [7]. Besides, the compound was called inactive in [18], in [11] and in [12].

Consider `O=C(O)Cc1ccc(Cl)cc1Cl`, for which the Potency result (in test [1]; in test [15]; in test [16]; in the test with Aromatase (Homo sapiens); in test [5]; in [17]) was “inactive” each time. In addition, the Potency result in test [8] and in test [9] was “inactive” in each case. In addition, the result in test [2], in test [13], in test [3], in [14], in test [4] and in test [7] was inactive. The compound was classed as inactive in test [18], in [11] and in test [12].

Take `COc1ccc(Br)c(C)c1`: the Potency entry (in [1]; with Aromatase (Homo sapiens); in test [5]; in test [17]; in test [6]; in test [9]) was “inactive” throughout. For the same compound, the call in [2], in test [3], in [4], in test [7], in test [18] and in test [11] was inactive.

For `CCCCCCN`, the Potency result (in test [1]; in test [15]; in test [16]; with Aromatase (Homo sapiens); in [5]; in [17]) was “inactive” throughout. Also, the Potency result in test [9] is “inactive”. The outcome in test [2], in test [13], in test [3], in test [14], in [4] and in [18] was inactive. Moreover, in test [11], the compound was called inactive.

For the compound `CC(=O)Nc1ccc(S(=O)(=O)Nc2ccc([N+](=O)[O-])cc2)cc1`, the Potency entry (in test [1]; in [15]; in [16]; in the test with Aromatase (Homo sapiens); in test [5]; in [17]) was “inactive” throughout. Further, the Potency entry in test [6] and in test [8] was “inactive” each time. Also, the call in [2], in test [13], in test [3], in test [14], in test [7] and in test [18] was inactive. The call in test [10] and in test [11] was inactive.

Regarding `CCc1ccc(C=O)cc1`, the Potency result (in [1]; with Aromatase (Homo sapiens); in test [5]; in test [17]; in test [6]; in test [8]) was “inactive” in each case. Besides, in [9], the Potency result is “inactive”. Besides, the compound was called inactive in test [2], in [3], in test [4], in test [7], in test [18] and in [10]. The compound was called inactive in test [11] and in [12].

Take `OCCC(F)(F)C(F)(F)C(F)(F)C(F)(F)C(F)(F)C(F)(F)C(F)(F)C(F)(F)F`: the Potency entry (in [1]; in test [15]; in test [16]; with Aromatase (Homo sapiens); in test [5]; in test [17]) was “inactive” in each case. Besides, the Potency entry in test [6] and in test [9] was “inactive” each time. Moreover, the result in [2], in test [3], in [14], in test [4], in test [11] and in test [12] was inactive.

For `O=C(O)c1ccc(Cl)cc1Cl`, the Potency result (in [1]; in test [16]; with Aromatase (Homo sapiens); in test [5]; in test [17]; in test [9]) was “inactive” in each case. The result in test [2], in test [13], in test [3], in [14], in test [4] and in [7] was inactive. Also, the compound was called inactive in test [10], in [11] and in [12].

Take `C=COCCOCCOCCOC=C`: the Potency result (in [1]; in the test with Aromatase (Homo sapiens); in [5]; in test [17]; in test [8]; in test [9]) was “inactive” each time. Moreover, the outcome in [2], in [3], in test [4], in test [7], in test [18] and in test [10] was inactive. Further, the call in test [11] was inactive.

In the case of `CC(CN)CC(C)(C)CCN` (configuration not stated), the Potency entry (in [1]; with Aromatase (Homo sapiens); in test [5]; in test [17]; in [6]; in [8]) was “inactive” each time. Besides, the outcome in test [2], in test [3], in test [4], in test [7], in test [18] and in test [10] was inactive. The result in test [11] and in [12] was inactive.

On to `c1ccc2c(c1)ccc1c3ccccc3ccc21`, for which the Potency result (in test [1]; with Aromatase (Homo sapiens); in test [5]; in test [8]) was “inactive” in each case. Moreover, the outcome in test [2], in [3], in test [4], in test [7], in [18] and in [10] was inactive. Also, the result in test [11] and in [12] was inactive. For the same compound, the Potency in test [9] was 24.8 µM (active).

For the compound `CC(C)CCCCOC(=O)c1ccccc1C(=O)OCCCCC(C)C`, the Potency entry (in test [1]; with Aromatase (Homo sapiens); in test [17]; in test [6]; in test [8]; in test [9]) was “inactive” each time. For the same compound, the result in test [2], in [3], in test [4], in [7], in test [18] and in test [11] was inactive.
